Compound activity deposited in PubChem BioAssay by National Center for Advancing Translational Sciences (NCATS).
An excerpt weighted towards active compounds, which were near 7.5% of everything screened.
Vaccinia Venus – qHTS for Stage-Specific Inhibitors of Vaccinia Orthopoxvirus: Venus Reporter Primary qHTS; 0.46% of 330,000 active; AID 720580, 2013; Vaccinia virus Venus reporter expression, fluorescence; Potency, µM (doses to about 36.5 µM), without a hit: at the highest dose activity change, negative = inhibition, actives largely listed as inhibitors; calls by dose curve; tested in A549 cells; also: potency is read from the fitted curve at half-maximal effect; nearly all actives have a fitted effect of over 30% in size
Giardia FBPA inh – qHTS Assay for Inhibitors of Fructose-1,6-bisphosphate Aldolase from Giardia Lamblia. Potency, µM (top dose mostly 59.6 µM), for inactives: at the highest dose activity, negative = inhibition, usual class: inhibitors. 0.71% of 290,000 active. purified Giardia FBPA. A8B2U2; also: potency is read from the fitted curve at half-maximal effect; nearly all actives have a fitted effect of over 55% in size
Target sequence (A8B2U2 whole entry, looked up): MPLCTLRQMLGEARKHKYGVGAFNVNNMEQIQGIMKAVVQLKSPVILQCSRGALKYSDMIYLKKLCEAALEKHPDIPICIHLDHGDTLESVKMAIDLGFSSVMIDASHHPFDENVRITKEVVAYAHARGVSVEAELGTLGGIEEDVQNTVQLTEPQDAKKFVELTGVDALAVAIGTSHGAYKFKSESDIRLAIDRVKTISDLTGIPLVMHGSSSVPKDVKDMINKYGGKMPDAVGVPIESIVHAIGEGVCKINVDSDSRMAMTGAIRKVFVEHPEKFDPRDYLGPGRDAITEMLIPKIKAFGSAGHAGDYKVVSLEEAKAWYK
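Giardia FBPA (40 nM reagent) was preincubated 10 min at RT with compound (up to 57.5 uM final), then substrate plus GAPDH/TPI/NAD/arsenate coupling system with diaphorase/resazurin was added; resorufin fluorescence (525/598 nm) was read after 20 min.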
Vaccinia mCherry – qHTS for Stage-Specific Inhibitors of Vaccinia Orthopoxvirus: mCherry Reporter Primary qHTS. 0.63% of 310,000 active. Vaccinia virus mCherry reporter infection, fluorescence. AID 720579, 2013. Potency, µM (series often up to 36.5 µM), for the others: at the highest dose activity change, negative = inhibition, usual class: inhibitors; calls by dose curve; tested in A549 cells; also: potency is read from the fitted curve at half-maximal effect; nearly all actives have a fitted effect of over 35% in size
HCV inhibitor – qHTS Assay for Inhibitors of Hepatitis C Virus (HCV) | Huh7.5.1 HCVcc-Cre infection, luciferase reporter, 44 h | Potency, µM (series often up to 41.8 µM), for the others: at the highest dose activity change, negative = inhibition, actives largely listed as inhibitors | 3.4% of 340,000 active | AID 651820, 2012; also: potency is read from the fitted curve at half-maximal effect
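After 44 h co-culture of compound, cells and HCVcc-Cre (~0.5 moi), substrate is added for 15 min at room temperature and luciferase measured over 15 sec. Cells were seeded at 1,000/well and pre-cultured 4 h.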
HCMV inh – qHTS Assay for inhibitors of the human cytomegalovirus (HCMV); HFF cells, HCMV-luciferase reporter, 72 h; stronger effect = lower value; activity change, negative = inhibition, % at 57.5 µM; 4.5% of 410,000 active; AID 1259415, 2018; in the data active = activity change below about -60%; inconclusive = no clear call, values can overlap the other calls; inactive = above about -39%
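Luciferase read-out from HCMV-luciferase-infected HFFs (MOI 1 PFU/cell) 72 h post infection at 37C; compounds added after 16 h cell attachment; activity normalized between buffer-only basal and Salinomycin (10uM) inhibitor controls.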
FMDV antiviral – High Throughput Screening for Foot and Mouth Disease Virus Antivirals | FMDV antiviral cell-based qHTS | Potency, µM (highest dose often 57.9 µM), without a hit: at the highest dose activity change, negative = inhibition, actives largely listed as inhibitors | 1.2% of 410,000 active; calls by dose curve; tested in HEK293T cells; also: read-out not given here; potency is read from the fitted curve at half-maximal effect; nearly all actives have a fitted effect of over 45% in size
* = called active by the depositor; i = inactive; u = inconclusive; x = no result given; [ ] = another dose, or the depositor's remark. Unless noted, calls follow the shape of the dose curve; as a rule, active = well fitted curve in the direction sought with a large enough effect; inconclusive = small, poorly fitted or top-dose-only effect, or another doubt; inactive = no such curve, though single readings can be large; an effect the other way counts as inactive or inconclusive. % is scaled to controls: 0 for no effect and ±100 for the full control effect.

SMILES	Vaccinia Venus	Giardia FBPA inh	Vaccinia mCherry	HCV inhibitor	HCMV inh	FMDV antiviral
CCN1CCC(N(Cc2ccc3c(c2)OCO3)C(=O)Nc2ccccc2OC)CC1	-8.9%	x	-12.1%	x	-4.6	-19.2%
Cc1ccc(S(=O)(=O)N[C@H]2CC[C@@]34CCCN3C(=O)CCC[C@H]4[C@H]2Cc2ccccc2)cc1	x	x	x	x	-18.4	x
Cn1nnnc1Sc1ncnc2scc(-c3ccc(Br)cc3)c12	x	x	x	x	-98.0*	17.8µM*
O=S1(=O)C[C@@H](N2CCN(c3ccccn3)CC2)[C@H](COCc2ccccc2)N1	-4.4%	x	i	x	2.6	-10.1%
CO/N=C1/[C@H]2O[C@@H]2[C@@H](O)[C@H]2[C@H]1CCn1c(=O)n(-c3ccccc3)c(=O)n12	x	0.6%[12.9 µM]	x	x	x	x
COc1ccc(CCNc2ccc(S(=O)(=O)N3CCCC3)cc2[N+](=O)[O-])cc1	-20.8%	8.6%	-24.0%	u	-62.3*	u
CC(C)N(CCNC(=O)COc1ccc2oc3c(c2c1)CCCC3)C(C)C	-25.1%	x	u	12.6µM*	-20.2	0.0%
Cc1nc2ccccc2c2oc(C(=O)Nc3ccc4c(c3)OCCO4)cc12	-4.9%	-13.7%	-7.7%	12.6µM*	-30.7	-27.6%
Cc1ccc(-c2c(C)n3c4c(=O)n(C)c(=O)n(C)c4nc3n2CCO)cc1	-24.4%	x	u	x	u	17.8µM*
Cc1cccc(N2CCN(C(=O)c3ccc(NC(=O)c4nsc5ccccc45)cc3)CC2)c1C	-14.4%[7.34 µM]	x	-15.2%[7.34 µM]	x	125.6	0.4%
COc1cccc(Nc2sc(C(=O)c3ccc(Cl)cc3)c(N)c2C(=O)NCc2ccc(C)cc2)c1	u	x	u	x	-80.1*	u
Cc1c(Cc2ccccc2)c(=O)oc2cc(OCC(=O)N[C@@H](Cc3ccccc3)C(=O)O)ccc12	-2.4%	0.7%	3.4%	13.1%	13.1	-9.0%
O=C(NC1CCCCC1)N1CCN(Cc2ccco2)CC1	1.2%	-2.7%	-0.5%	11.2%	-63.2*	13.5%
COc1cccc(/C=N/Nc2ncnc3c2ncn3Cc2ccccc2)c1O	u	-2.2%	3.16µM*	u	-98.0*	-21.4%
CCn1ncc([C@@H]2C[C@H]3CN(Cc4ccccc4C)C(=O)[C@]34CCCN24)c1C	-4.2%	-5.8%	i	3.9%	-14.8	-4.3%
COc1cc(Nc2cc3c(cn2)nc(-c2ccco2)n3C)cc(OC)c1OC	x	x	x	x	10.6	x
Cc1nc(C)c(-c2ccc(SCC(=O)Nc3ccc(Br)cc3)nn2)s1	-27.6%	x	-27.3%	x	-68.9*	-16.5%
CCc1nn(CC(=O)NCCc2ccc(SC)cc2)c(=O)c2cc3sccc3n12	-17.4%	x	i	x	-7.9	12.3%
COC(=O)c1ccc(C)c(NC(=O)COC(=O)C2CC3CCCC(C2)C3=O)c1 (stereo not given)	-15.9%	x	i	5.3%	-15.5	-9.2%
O=S(=O)(Nc1cccc2cccnc12)c1ccc2ccccc2c1	x	-16.8%	x	x	x	x
COc1ccc(N=C2C(=O)Nc3ccccc32)cc1	x	u	x	9.7%	-12.8	31.0%
Cc1cc(C)c(/C=C/c2onc(C)c2S(=O)(=O)N2CCC(C(=O)N3CCN(c4ccccc4)CC3)CC2)c(C)c1	-17.5%[7.34 µM]	x	-13.3%[7.34 µM]	x	29.7	-4.7%
CCOC(=O)Cc1c(C)nc2cc(-c3ccc(C(C)(C)C)cc3)[nH]n2c1=O	x	0.0%	x	12.6µM*	-28.6	1.4%
COc1ccc2c(c1)O[C@@H](c1cccc(C(F)(F)F)c1)[C@H](OC(=O)NCCOc1ccccc1)C2=O	x	-0.5%	x	x	x	x
Cc1cc(NC(=O)c2ccc(S(=O)(=O)N3CCc4ccccc43)cc2)no1	x	1.3%	x	25.2%	u	u
SMILES	Vaccinia Venus	Giardia FBPA inh	Vaccinia mCherry	HCV inhibitor	HCMV inh	FMDV antiviral
COc1ccc(-n2sc3ccccc3c2=O)cc1	u	x	-26.1%	x	-102.0*	u
COCCCNC(=O)c1csc([C@H]2C[C@H](O)[C@@H](CO)O2)n1	-14.1%	x	-11.2%	x	-100.3*	-4.7%
Cc1cc(C)c(C(N)=O)c(SCC(=O)c2cc(C)n(-c3cc(C)on3)c2C)n1	x	x	x	2.24µM*	u	u
COc1ccc(OC)c(NC(=O)CSc2nnc(NC(=O)c3ccco3)s2)c1	-21.0%	x	-9.2%	x	-33.2	-25.5%
Cc1ccc(-c2cc(C(=O)N/N=C/c3c(C)nn(C)c3C)c3ccccc3n2)cc1C	u	-0.3%	-14.6%	35.5µM*	18.7	-4.9%
S=C1NCN(CCc2ccccc2)CN1Cc1ccccc1	x	-1.7%	x	-23.7%	-62.3*	-16.9%
O=c1cnc2cnc(Oc3ccccc3)nc2n1Cc1cccs1	x	5.6%	x	x	x	-18.0%
C=CCNc1ncnc2c1[nH]c1ccccc12	-17.9%	-13.8%	x	11.2µM*	-8.8	u
COc1ccc(NC(=O)c2cccc(S(=O)(=O)N3CCCCC3)c2)c(OC)c1	-3.1%	x	-26.2%	-20.2%	-69.0*	-6.5%
CCOc1ccc(C(=O)NCCc2sc(-c3ccc(OC)c(OC)c3)nc2C)cc1	-25.6%	x	-26.6%	x	36.0	27.7%
COc1cc(NC(=O)COC(=O)c2[nH]c(C)c(C(C)=O)c2C)cc(OC)c1	-4.6%	x	-8.7%	10µM*	u	u
Cc1cccc(C(=O)N(Cc2cccs2)C2CCS(=O)(=O)C2)c1 (stereo not given)	-11.8%[7.34 µM]	4.7%	-4.1%[7.34 µM]	9.4%	-9.0	-7.8%
O=C1CC(c2ccc(O)cc2)Oc2cc(O)cc(O)c21 (stereo not given)	-20.4%	7.5%	-12.4%	-5.2%	28.4	-17.4%
CCCC(=O)Nc1ccc(C(=O)/C=C/c2ccc(SC)cc2)cc1	u	1.8%	x	11.2µM*	5.2	-7.0%
COc1cc(-c2cc(C(=O)N3CCN(c4ccccn4)CC3)c3ccccc3n2)cc(OC)c1OC	x	0.3%	x	12.6µM*	40.2	u
O=C(NCCNC1CCC(c2ccccc2)CC1)c1cccs1 (stereo not given)	-2.1%	u	-5.4%	u	-98.7*	-13.5%
Cc1cc(C)c(S(=O)(=O)Nc2ccc(O)cc2)cc1C	x	-3.2%	x	-12.0%	x	27.8%
COc1cccc(N2CCN(c3ncnc4c3c(-c3ccccc3)cn4-c3ccc(C)cc3)CC2)c1	1.2%	x	-11.4%	x	-62.9*	-1.6%
COc1ccc(C(=O)NC2CCCc3c2cnn3-c2ccccc2F)o1 (stereo not given)	x	x	x	3.7%	u	u
COc1ccc2cc([C@H](C#N)C3CCCC3)ccc2c1	x	x	x	x	-9.1	x
COc1ccc(F)cc1S(=O)(=O)Nc1cc2c3c(c1)CC(=O)N3CCC2	-16.3%	x	-21.6%	u	-6.2	12.2%
COc1cccc(N=Nc2ccc3cccnc3c2O)c1	u	u	u	2µM*	-99.6*	35.0%
